Values joined by “and” are separate entries in the source; they are usually repeats but may differ in a detail not shown here. Identical values can stand only once. Records with an inconclusive call do not appear. Values without a mark were called inactive. Active and inactive are the calls of the source. Calls come from the whole dose curve; as a rule, active = well fitted cell-killing curve with a large enough effect in the repeat runs; inconclusive = weak or mixed curves, or effect the other way; inactive = no such curve, though single readings can be large or run the other way.
% is set by controls: 0 for no effect and ±100 for the full control effect; potency is the fitted concentration of half-maximal effect.

The assay in a line: qHTS assay for identifying genotoxic compounds that show differential cytotoxicity against isogenic chicken DT40 cell lines with known DNA damage response pathways - Rev3 mutant cell line (AID 743014). Note: nearly all actives have a fitted effect of over 55% in size. Particulars: chicken DT40 Rev3-/- viability, CellTiter-Glo, 40 h; series mostly up to 68.4 µM; activity, negative = cytotoxicity: at the top concentration. An excerpt: National Center for Advancing Translational Sciences [NCATS]
NIH Chemical Genomics Center [NCGC]
U.S. Environmental Protection Agency [EPA]
National Institutes of Environmental Health Sciences [NIEHS]
National Toxicology Program [NTP]
U.S. Food and Drug Administration [FDA]
DNA repair pathways play a critical role in cellular homeostasis by repairing DNA damage induced by endogenous processes and xenobiotics. Isogenic chicken DT40 cell lines deficient in different DNA repair pathways can be used to identify genotoxic compounds and aid in characterizing the nature of the DNA damage induced. Two DNA repair-deficient cell lines with disrupted genes, Rad54/Ku70 or Rev3, were used to screen the Tox21 10K compound library. Possible genotoxicity was based on the presence of a significant increase in cytotoxicity in one or more of the DNA repair-deficient cell lines compared to that observed in the parental DNA repair-proficient cell line. CellTiter Glo viability assay (Promega, Madison, WI) was used to measure cell viability in these cells after compound treatment. This assay includes the data from the Rev3 mutant cell line.
Tox21 Assay Protocol Summary:
300 DT40 mutant cells in 5 uL/well were dispensed into white, solid-bottom 1536-well plates using a Multidrop Combi (ThermoFisher Scientific, Waltham, MA) dispenser. After the assay plates were incubated at 37 C/5% CO2 for approximately 0.5 hour, 23 nL of compounds dissolved in DMSO, positive controls or DMSO only was transferred into the assay plate by a pintool work station (Kalypsys, San Diego, CA). The assay plates were incubated at 37 C/5% CO2 for 40 hours. After 5 uL per well of CellTiter-Glo reagent was added into each well of the assay plates, the plates were incubated for 30 min at room temperature and the luminescence intensity of the plates was measured using a ViewLux (PerkinElmer, Shelton, CT) plate reader.
Turning to `C=CCBr`, the “activity, negative = cytotoxicity” value is 3.38% [at 95 µM].
As to `CCCCCCC[CH2][Sn]([Cl])([Cl])[CH2]CCCCCCC`, the “activity, negative = cytotoxicity” value is -0.14%.
As for `CC1(C)C(C=C(Cl)Cl)C1C(=O)OC(C#N)c1ccc(F)c(Oc2ccccc2)c1` (stereo not given), the “activity, negative = cytotoxicity” value was -18.6%.
On the same count and under the same terms, to `O=C(N[C@@H]1N=C(c2ccccc2F)c2cccc3c2N(CC3)C1=O)c1cc2ccccc2[nH]1` belongs -8.94%.
As to `N#CC(C#N)=NNc1cccc(Cl)c1`, the Potency is 2.73 µM (active).
As for `O=C(N[C@H]1N=C(c2ccccc2F)c2cccc3c2N(CC3)C1=O)c1cc2ccccc2[nH]1`, the “activity, negative = cytotoxicity” value is 2.82%.
With `C#CC1(O)CCCCC1`, the “activity, negative = cytotoxicity” value is -2.39%.
As to `O=C1C2(Cl)C3(Cl)C4(Cl)C(Cl)(Cl)C5(Cl)C3(Cl)C1(Cl)C5(Cl)C24Cl` (stereo not given), the Potency was 13.5 µM (active) and 32.9 µM (active).
For `CN`, the “activity, negative = cytotoxicity” value is 10.2% [at 95 µM].
With `CC1=C2C[C@H]3[C@@H](CC=C4C[C@@H](O)CC[C@@]43C)[C@@H]2CC[C@]12O[C@@H]1C[C@H](C)CN[C@H]1[C@H]2C`, the Potency was 8.41 µM (active).
In the case of `N#Cc1sc2c(=O)c3ccccc3c(=O)c=2sc1C#N`, the Potency is 0.433 µM (active).
The same measure, in the same setting: to `O=C1C(Cl)=C(Cl)C(=O)C(Cl)=C1Cl` belongs 8.6 µM (active) and 6.86 µM (active).
For the compound `CC(Cc1ccc(O)cc1)NCC(O)c1cc(O)cc(O)c1` (stereo not given), the “activity, negative = cytotoxicity” value is 13.2%.
Consider `Clc1ccc(C2(Cn3cncn3)OCCO2)c(Cl)c1`, for which the Potency is 30.6 µM (active).
Take `CC1CCCC1`: the “activity, negative = cytotoxicity” value is 7.42%.
For the compound `O=[N+]([O-])[O-].[Tl+]`, the Potency is 1.09 µM (active).
As to `Nc1nc(N)nc(Cl)n1`, the “activity, negative = cytotoxicity” value was 3.69%.
Still for that read-out and setting: to `N#Cc1ccc(N(CC(N)=O)CC(F)(F)F)cc1C(F)(F)F` belongs -22.6%; to `[O]=[Cr][O][Cr]=[O]`, 4.46% [at 95 µM]; to `ClCBr`, 6.35% [at 95 µM].
Consider `COC(=O)C(C)N(C(=O)c1ccco1)c1c(C)cccc1C` (stereo not given), for which the Potency was 54.4 µM (active).
Turning to `S=C=Nc1ccccc1`, the “activity, negative = cytotoxicity” value is 2.77% [at 95 µM].
On the same count and under the same terms, to `CC(Cc1ccc2c(c1)OCO2)NO` (stereo not given) belongs -10.2% [at 95 µM].
Regarding `CCN(CC)C(=O)N[C@@H]1C=C2c3cccc4[nH]cc(c34)C[C@@H]2N(C)C1`, the Potency was 26.6 µM (active).
Consider `C=CCOC(=O)c1ccccc1N`, for which the “activity, negative = cytotoxicity” value was -0.879% [at 95 µM].
Still for that read-out and setting: to `CC(C)Br` belongs 3.25%; to `O=c1c2ccccc2c(=O)c2c1cc(Cl)c1[nH]c3c([nH]c12)c(Cl)cc1c(=O)c2ccccc2c(=O)c13`, 4.08%.
For the compound `C#CCC1=C(C)C(OC(=O)C2C(C=C(C)C)C2(C)C)CC1=O` (stereo not given), the Potency was 30.4 µM (active).
Turning to `CCCCc1ccccc1`, the “activity, negative = cytotoxicity” value was -15%.
Regarding `CC(=O)[O-].CC(=O)[O-].O.O.O.[Pb+2]`, the “activity, negative = cytotoxicity” value is 0.0805%.
The same measure, in the same setting: to `OCC(Br)CBr` (stereo not given) belongs 0.169% [at 95 µM]; to `Nc1ccccc1-c1ccccc1`, 3.39%.
As to `CC(C)=CC1C(C(=O)OC(C#N)c2cccc(Oc3ccccc3)c2)C1(C)C` (stereo not given), the “activity, negative = cytotoxicity” value was -7.15%.
As to `Oc1cc(Cl)cc(Cl)c1`, the Potency was 61.8 µM (active).
In the case of `O=C(O)CCCCCCNC1c2ccccc2CCc2ccccc21`, the “activity, negative = cytotoxicity” value was -1.29%.
Still for that read-out and setting: to `CN(C)CCc1c[nH]c2ccccc12` belongs -9.78% [at 95 µM].
Take `CC(=O)C(Cl)C(=O)N(C)C` (stereo not given): the Potency was 24.3 µM (active).
Same read-out and setting: to `COP(=O)(OC)Oc1ccc([N+](=O)[O-])cc1` belongs 61.1 µM (active).
Turning to `CNN`, the “activity, negative = cytotoxicity” value was 3.38% [at 95 µM].
Take `CC(C)C(Br)C(=O)NC(N)=O` (stereo not given): the “activity, negative = cytotoxicity” value was 13.2%.

Values taken from PubChem BioAssay (Tox21).
